Assay outcomes as filed in PubChem BioAssay.
A selection: hits, their analogues and other compounds. The true share with any hit is near 7.3%.
ELG1 genotoxic = genotoxicity induction in ELG1-luciferase HEK293T cells; HEK293T ELG1-luciferase reporter, luminescence, 16 h; 1.3% of 330,000 active; AID 504466; Potency, µM (top dose mostly 46 µM), usual class: activators; further: nearly all actives have a fitted effect of over 60% in size
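Genotoxicity was scored as increased ELG1-luciferase reporter signal, measured by ONE-Glo luminescence (30 min, room temperature). Compound or vehicle exposure of the HEK293T reporter cells lasted 16 hr at 37°C.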
SMN2 splice up = SMN2 splice variant enhancement. AID 1458. Potency, µM (highest dose often 46.1 µM), most hits filed as activators. 2.8% of 210,000 active. HEK293 SMN2-luciferase splicing reporter, luminescence, 30-36 h; further: nearly all actives have a fitted effect of over 55% in size
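HEK293 cells carry an SMN2 minigene-luciferase reporter in which exon 7 inclusion puts luciferase in frame. Cells were seeded at 2000 cells/well, attached for 10-12 hours, then exposed to compounds for 30-36 hours at 37C before ONE-Glo luminescence.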
Luc counter = blocks Kinase-Glo luciferase, a counter-screen artifact; Q27757; Kinase-Glo luciferase, ATP luminescence, 8 min; Potency, µM (series often up to 38.3 µM), actives largely listed as inhibitors; 0.28% of 200,000 active; AID 1379; further: nearly all actives have a fitted effect of over 60% in size
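Luminescence was the read-out, taken after 8-minute incubation at ambient temperature. Luciferase turned over luciferin with 10 uM ATP in imidazole pH 7.2 buffer containing KCl, MgCl2, Tween 20 and BSA.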
NPC1 promoter act = activates the NPC1 promoter. AID 485313. 2.4% of 320,000 active. Potency, µM (titrated, usually from 9.22 µM), most hits filed as activators. Huh7 NPC1 promoter luciferase reporter, 24 h; further: nearly all actives have a fitted effect of over 60% in size
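Huh7 cells stably carrying NPC1 promoter–luciferase, plated in Opti-MEM with 10% FBS for 2 h, were exposed to compound in DMSO for 24 h at 37 °C; luciferase reagent was added for 10 min and luminescence read.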
FLuc modulator = inhibits or activates purified firefly luciferase, miR-21 counter-screen | Potency, µM (highest dose often 57.5 µM), hits mostly inhibitors | purified FLuc, Km substrates, luminescence inhibition | 6.9% of 360,000 active | P08659; further: nearly all actives have a fitted effect of over 55% in size
Target sequence (P08659 whole entry, looked up): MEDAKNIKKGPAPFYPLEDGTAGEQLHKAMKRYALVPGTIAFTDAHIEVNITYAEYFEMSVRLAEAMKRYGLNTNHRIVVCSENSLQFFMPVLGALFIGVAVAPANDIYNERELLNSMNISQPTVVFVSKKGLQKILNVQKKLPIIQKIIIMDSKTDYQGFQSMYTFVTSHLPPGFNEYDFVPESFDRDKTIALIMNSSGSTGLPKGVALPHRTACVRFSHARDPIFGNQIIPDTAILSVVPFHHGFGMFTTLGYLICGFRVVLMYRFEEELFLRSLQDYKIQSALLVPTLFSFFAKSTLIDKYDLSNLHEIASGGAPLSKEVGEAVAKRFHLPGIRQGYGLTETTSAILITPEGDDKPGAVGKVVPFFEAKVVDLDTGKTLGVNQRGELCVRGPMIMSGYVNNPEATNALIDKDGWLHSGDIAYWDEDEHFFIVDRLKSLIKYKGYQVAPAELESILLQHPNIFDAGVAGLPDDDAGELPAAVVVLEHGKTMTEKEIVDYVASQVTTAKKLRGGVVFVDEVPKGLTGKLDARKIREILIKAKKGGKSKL
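Biochemical qHTS of compounds, final roughly 60 µM downward over six points, against 10 nM purified firefly luciferase using Km concentrations of substrates (10 uM D-luciferin, 10 uM ATP) in Tris acetate pH 7.5 buffer; luminescence output.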
Rab9 prom act = activates the Rab9 promoter. Potency, µM (doses to about 9.22 µM), most hits filed as activators. AID 485297. Huh7 Rab9 promoter-luciferase reporter, luminescence, 24 h. 2.8% of 320,000 active; further: nearly all actives have a fitted effect of over 60% in size
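Steps: seed 1500 Huh7 Rab9-luc cells per well, rest 2 h at 37 °C; add compound in DMSO; incubate 24 h; add luciferase reagent, 10 min ambient; read luminescence.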
Numbers stand for hits; – = inactive; ? = inconclusive; · = not tested or not shown; [ ] = another dose, or the depositor's remark. The call rests on the fitted dose curve; in most records, active means well fitted curve in the direction sought with a large enough effect; inconclusive means small, poorly fitted or top-dose-only effect, or another doubt; inactive means no such curve, though single readings can be large; an effect the other way counts as inactive or inconclusive.

SMILES	ELG1 genotoxic	SMN2 splice up	Luc counter	NPC1 promoter act	FLuc modulator	Rab9 prom act
CCc1ccc(-n2nc(CO)c(C(=O)NCCOC)n2)cc1	·	–	·	·	16.9µM	·
O=C1/C(=C/C=C/c2ccco2)SC(=S)N1c1ccc(O)cc1	–	·	·	–	21µM	–
CC(=O)c1ccc(NC(=O)c2sc(-n3nc(C)c(CCC(C)C)c3C)nc2C)cc1	·	·	·	·	–	·
CCCn1c(-c2ccc(F)cc2)nc2c(NCCCN(CCO)CCO)nc(C)nc21	·	–	–	·	·	·
COCCNC(=O)c1ccc(-n2c(=O)c(=O)[nH]c3ccccc32)cc1	·	·	–	·	·	·
O=C(CSc1cn(CCNC(=O)c2c(F)cccc2F)c2ccccc12)Nc1ccc(F)cc1	·	?	·	·	–	·
Cc1c(NC(=O)CSc2nnc3c4ccccc4n(CCc4ccccc4)c3n2)c(=O)n(-c2ccccc2)n1C	–	3.16µM	–	–	–	–
CC(=O)c1ccc(NC(=O)c2cccs2)cc1	16µM	10µM	?	2.8µM	15µM	2.2µM
CN(CCC(=O)O)S(=O)(=O)c1ccccc1	·	–[9.22 µM]	–[7.66 µM]	·	·	·
Cc1ccccc1C(=O)Nc1ccc2nc(SCC(=O)N3CCc4ccccc43)sc2c1	·	·	·	·	–	·
Cc1ccc(OCc2ccc(C(=O)O)o2)cc1C	?	·	·	?	10.7µM	?
CCOc1cccc2cc(-c3csc(NC(=O)CCC(=O)NCCCN4CCC(C)CC4)n3)c(=O)oc12	10.3µM	8.91µM	–	–	16.9µM	3.98µM
C/C(=N/OCC(=O)Nc1ccccc1)c1cccs1	?	–	–	?	9.5µM	?
COc1c(Cl)cc(C(=O)NN)cc1Cl	?	·	–	–	–	–
COc1cc(C)ccc1OCc1cc(C(=O)N2CCCCCCC2)no1	?	·	·	?	21µM	4.5µM
NNc1nc2cc3c(cc2s1)OCCO3	?	·	·	1.58µM	6.75µM	1.58µM
O=C(CCCc1ccccc1)NCCC1=CCCCC1	–	–	–	–	24µM	–
Cc1ccc(-c2cc(-c3n[nH]c(=S)o3)c3ccccc3n2)cc1	–	–	–	–	19µM	–
COc1cccc(NC(=O)Cn2c(=O)n(CCc3ccccc3)c(=O)c3c4c(sc32)CN(C(C)=O)CC4)c1	·	–	·	·	–	·
O=c1c2ccccc2nc(/C=C/c2ccc(Cl)cc2)n1CCO	–	·	·	–	–	–
COc1ccc(C(=O)/C=C/c2ccc(OC)c(O)c2)c(F)c1	–	–	–	–	11µM	–
O=C(O)C(Cc1cccs1)C(=O)O	·	–[9.22 µM]	–[7.66 µM]	·	·	·
CCOC(=O)c1c(C)c(C(=O)NCc2ccc(Cl)cc2)c(C)n1C	·	–	·	·	–	·
O=C1c2ccccc2NC(c2cccc([N+](=O)[O-])c2)N1CCc1ccccc1 (stereo not drawn)	–	·	·	?	19µM	?
O=C(OCc1ccccc1F)c1ccc(-c2nnn(Cc3ccccc3)n2)cc1	·	–	·	·	–	·
SMILES	ELG1 genotoxic	SMN2 splice up	Luc counter	NPC1 promoter act	FLuc modulator	Rab9 prom act
CCCc1ccc(OCc2ccc(C(=O)N3CCCC3)o2)cc1	–	·	·	–	?	–
CC(=O)Nc1ccc2nc(SCc3ccccc3)sc2c1	·	·	·	·	13.5µM	·
Cc1cc(NC(=O)c2ccco2)sc1C	?	·	·	2µM	5.4µM	2µM
C=CCn1c(C)cc(C2=NNC(=NC(C)(C)C)SC2)c1C	0.581µM	–	?	?	0.338µM	?
O=C(O)c1c2c(nc3ccccc13)-c1ccccc1CC2	–	·	–	–	11µM	–
CCOc1cc(CNc2ccc(S(N)(=O)=O)cc2)cc(Cl)c1OC	–	–	–	–	–	–
COc1ccc2[nH]c(C(=O)N/N=C/c3ccc(OC)c(O)c3)cc2c1	–	·	·	–	5.4µM	–
COc1ccc(-c2cc3c(=O)n(CC(=O)NCCCN4CCN(Cc5ccccc5)CC4)ncn3n2)cc1	?	·	·	?	1.51µM	?
COCCn1c(C)cc(C2=NNC(=NC3CC3)SC2)c1C	–	–	7.08µM	–	0.239µM	–
COc1ccc2c(c1)CCc1c(-c3noc4c3CCc3cc(OC)ccc3-4)noc1-2	·	–[9.22 µM]	–[7.66 µM]	·	·	·
COc1ccc(-c2noc(CSc3nc(N)cc(=O)[nH]3)n2)cc1OC	·	·	·	·	–	·
CCC(C)N(C(=O)CSc1nc(-c2ccccc2)cs1)C1CCS(=O)(=O)C1 (stereo not drawn)	–	–	–	–	16.9µM	–
O=C(NC(=S)Nc1ccccc1N1CCOCC1)c1sc2ccccc2c1Cl	–	–	–	–	–	–
O=C(/C=C/c1ccc2c(c1)OCCO2)c1ccccc1	?	·	·	2.8µM	0.48µM	1µM
COc1cccc(N2CCN(C(=O)C3Cc4ccccc4N3C(C)=O)CC2)c1 (stereo not drawn)	·	·	·	·	–	·
COCCCNC(=O)c1c(NC(=O)Cc2coc3c(C)c(C)ccc23)sc2c1CCCC2	·	–	·	·	–	·
Cc1ccc(-c2nc3ccccc3[nH]2)cn1	?	·	·	?	15µM	?
COc1cccc(CNC(=O)Cn2cc3c(n2)-c2c(oc(C(=O)N4CCOCC4)c2C)CC3)c1	·	·	·	·	–	·
O=C(COc1ccc(F)cc1)Nc1ccc(Cl)c(-c2nc3ccccc3[nH]2)c1	·	·	·	·	–	·
COc1ccc(Cn2c(=O)sc3ccccc32)cc1	–	?	–	–	–	–
COc1ccc(-n2c(=O)c3c(c4cc(OC)ccc4n3C)n(CCC(C)C)c2=O)cc1	·	·	·	·	–	·
CC(/C=C/c1ccccc1)=N\Nc1ccccc1[N+](=O)[O-]	–	–	–	3.98µM	7.57µM	?
CCOC(=O)c1c(N)sc(C(=O)N(CC)CC)c1C	–	·	–	–	–	–
N#CCCn1cc(/C=N/NC(=O)c2ccncc2)c(-c2ccccc2)n1	–	–	–	–	–	–
O=C(COC(=O)c1cccc([N+](=O)[O-])c1)c1ccc2c(c1)OCO2	21µM	·	·	3.5µM	2.7µM	2.5µM
SMILES	ELG1 genotoxic	SMN2 splice up	Luc counter	NPC1 promoter act	FLuc modulator	Rab9 prom act
Cc1nc(C)c(C(=O)N/N=C/c2cn(C)c3ccccc23)s1	–	–	–	–	17µM	–
O=C(Nc1nnc(-c2ccco2)o1)c1ccc2ccccc2c1	?	–	–	–	?	–
CC(=O)Nc1ccc(NC(=O)C(=O)c2cn(CC(=O)N3CCCC3)c3ccccc23)cc1	–	·	·	–	–	–
Cc1nccc(-c2ccc3c(c2)OCO3)n1	–	–	–	–	–	–
O=C(/C=C/c1ccc2c(c1)OCO2)Nc1cccnc1	3.66µM	12.6µM	–	2.24µM	2.39µM	1.26µM
O=C(O)c1c2c(nc3ccccc13)/C(=C/c1ccc(O)cc1)CCC2	–	–	–	–	19µM	–
O=C(C=C1SCCS1)/C=C/c1ccco1	?	12.6µM	–	0.708µM	1.35µM	2.51µM
CCc1ccc(CN2C(=O)c3ccccc3C2C(=O)NC2CCCCCC2)cc1 (stereo not drawn)	·	–	·	·	?	·
Cc1cccc(NS(=O)(=O)c2cc(C(=O)OCC(=O)Nc3cc(C)on3)ccc2C)c1	–	–	–	–	–	–
